# Source: PubChem BioAssay
# Where “and” joins values, the source holds several entries; their conditions need not be identical. Equal values may be shown once. Inconclusive results are not listed. Calls of active or inactive are those of the source.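 Rule for the calls, unless noted: active = normalized viability below 100% at a tested concentration; inactive = the rest.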
# Experiments:
# [1] = viability loss in pontine glioma line – cell-based, SU-DIPG-XVII, MIPE5.0, CellTiter-Glo, qHTS, dose response (AID 1347060; cut-off not given, nearly all actives have AC50 up to about 26 µM;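 note: cells exposed to compound for 48 hours before viability readout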); details: CellTiter-Glo ATP luminescence
# [2] = viability loss in pontine glioma line – cell-based, SU-DIPG-XIII, MIPE4.0, CellTiter-Glo, qHTS, dose response (AID 1347061; cut-off not given, nearly all actives have AC50 up to about 37 µM;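 note: cells exposed to compound for 48 hours before readout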); details: CellTiter-Glo ATP luminescence
# [3] = viability loss in pontine glioma line – cell-based, JHH-DIPG-1, MIPE4.0, CellTiter-Glo, qHTS, dose response (AID 1347062; cut-off not given, nearly all actives have AC50 up to about 27 µM); details: JHH-DIPG-1 viability, CellTiter-Glo ATP luminescence
# [4] = viability loss in pontine glioma line – cell-based, SU-DIPG-XIII, MIPE5.0, CellTiter-Glo, qHTS, dose response (AID 1347064; cut-off not given, nearly all actives have AC50 up to about 23 µM); details: CellTiter-Glo ATP luminescence
# [5] = growth inhibition of DIPG cells – cell-based, MIPE4.0 library, CellTiter-Glo luminescence, qHTS (AID 1347066; cut-off not given, nearly all actives have AC50 up to about 30 µM;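 note: cells exposed to compound for 48 hours before readout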); details: SU-DIPG-VI viability, CellTiter-Glo ATP luminescence
# [6] = JHH-DIPG-1 glioma cell viability, MIPE5.0 library, CellTiter-Glo luminescence, qHTS (AID 1347067; cut-off not given, nearly all actives have AC50 up to about 26 µM;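 note: cells exposed to compound for 48 hours before readout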); details: JHH-DIPG-1 glioma viability, CellTiter-Glo ATP luminescence
# [7] = growth inhibition of DIPG cells – cell-based, MIPE5.0 library, qHTS (AID 1347068; cut-off not given, nearly all actives have IC50 up to about 30 µM); details: SU-DIPG-XXV viability
# [8] = viability loss with induced miR-34 in A549 – imaging, A549 dox-inducible miR-34, nuclei and caspase counts, primary screen (AID 1347080;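 active = compounds whose cell count with miR-34 switched on is under 0.7 times the count with it off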); details: A549 miR-34 inducible, Hoechst nuclei count, 48 h
# [9] = compounds altering HSF1 focus formation in cells – imaging, Selleck Cancer Library (AID 1347162; in the data active = plate-normalised HSF1 focus index below about 0.46); details: human cells, HSF1 nuclear foci imaging, at 10 µM; SSMD: measured here: HSF1 foci SSMD mean; cell count: measured here: cell number; plate-normalised HSF1 focus index: stronger effect = lower value
# [10] = MELAS cybrid and Rieske KO viability enhancers – cell-based, MELAS cybrids, Rieske KO mouse fibroblasts, CellTiter-Glo, primary screen (AID 1508586;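 active = mean z-score across replicates of 1.96 or higher in either the MELAS or the Rieske mutant cell line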;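 note: z relative to plate mean and SD of compound and empty wells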); details: low glucose
# [11] = drug combination growth inhibition, ovarian cancer – cell-based, oncology-focused library, rucaparib conditional, profiling panel (AID 1508598); details: patient-derived ovarian cancer cells, CellTiter-Glo viability, 144 h, stronger effect = lower value
# [12] = growth inhibition, single agent or in combination, cell-based, chromothripsis tumors, cisplatin or BGB combos (AID 1671449; in the data active = inhibition above about 80%;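 note: cells exposed for 96 hours; 0% = vehicle DMSO and 100% = killing by high DMSO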); details: LFS_MB_P medulloblastoma cells
# [13] = growth inhibition, single agent and combos, cell-based, chromothripsis tumors, cisplatin or BGB combos (AID 1671450; in the data active = inhibition above about 80%;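 note: cells exposed to compound for four days; 0% = vehicle DMSO and 100% = cell killing by high DMSO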); details: HDN33 neuroblastoma cells, stronger effect = higher value
# [14] = growth inhibition, single agents and combos, ICB984, cell-based, cisplatin or BGB combos, synergistic combos for chromothripsis tumors (AID 1671451; call rule not given here;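 note: cells exposed for 96 hours before readout; 0% = vehicle DMSO and 100% = killing by high DMSO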); details: ICB984 medulloblastoma cells, drug combinations, stronger effect = higher value
# [15] = growth inhibition, single agents and combos, HTB85, cell-based, BGB or cisplatin IC20 combos, synergistic combos for chromothripsis tumors (AID 1671453; in the data active = inhibition above about 80%;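 note: cells exposed for 96 hours before readout; 0% = vehicle DMSO and 100% = high DMSO killing control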); details: HTB85 osteosarcoma cells, drug combinations, stronger effect = higher value
# [16] = growth inhibition, MDA-MB-436, cell-based, BGB or cisplatin combos, synergistic combos for chromothripsis tumors (AID 1671458; call rule not given here;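 note: cells exposed for 96 hours; 0% = vehicle DMSO and 100% = killing by high DMSO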); details: MDA-MB-436 breast carcinoma growth inhibition, drug combinations, stronger effect = higher value
# [17] = BT084 cell growth, single and combined drugs, ICGC_MB145, cisplatin and BGB IC40 combos (AID 1671461; in the data active = inhibition above about 80%;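 note: cells exposed to drugs for 96 hours; 0% = vehicle DMSO and 100% = high DMSO full killing control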); details: BT084 medulloblastoma cells, drug combinations, stronger effect = higher value
# [18] = RCMB18 cell growth, single agent and combined, cisplatin and BGB IC40 combos (AID 1671462; in the data active = inhibition above about 80%;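 note: cells exposed to compound for four days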); details: RCMB18 medulloblastoma cells, stronger effect = higher value
structure (smiles),measurement,setting,value
O=C(c1cc(Cc2n[nH]c(=O)c3ccccc23)ccc1F)N1CCN(C(=O)C2CC2)CC1,AC50,[1],20.9 µM (active)
same,AC50,[2],18.7 µM (active)
same,outcome,[3],inactive
same,outcome,[4],inactive
same,outcome,[5],inactive
same,outcome,[6],inactive
same,outcome,[7],inactive
same,fold change,"[8]; stronger effect = lower value, cell number ratio, induced over uninduced",0.871 (inactive)
same,fold change,[8]; measured here: relative caspase fold change +Dox/-Dox,1.53
same,cell count,"[8]; measured here: total cells with miR-34 induction, stronger effect = lower value",4680
same,cell count,[8]; measured here: total cells without miR-34 induction,5380
same,SSMD,[9],2.16
same,cell count,[9],7320
same,plate-normalised HSF1 focus index,[9],1.13 (inactive)
same,z-score,"[10]; MELAS cybrid survival, CellTiter-Glo 48 h, stronger effect = higher value",-0.516 (inactive)
same,z-score,"[10]; Rieske KO mouse fibroblast survival, CellTiter-Glo 72 h",0.876
same,viability,"[11]; at 0.000305 µM, OCI-C5x cells, with rucaparib 10 µM, 100% = cells with rucaparib alone",125% (inactive)
same,viability,"[11]; at 0.000305 µM, OCI-C5x cells, without rucaparib",123% (inactive)
same,viability,"[11]; at 0.000305 µM, OCI-P5x cells, with rucaparib 20 µM, 100% = cells with rucaparib alone",96.5% (active)
same,viability,"[11]; at 0.000305 µM, OCI-P5x cells, without rucaparib",101% (inactive)
same,viability,"[11]; at 0.00122 µM, OCI-C5x cells, with rucaparib 10 µM, 100% = cells with rucaparib alone",132% (inactive)
same,viability,"[11]; at 0.00122 µM, OCI-C5x cells, without rucaparib",122% (inactive)
same,viability,"[11]; at 0.00122 µM, OCI-P5x cells, with rucaparib 20 µM, 100% = cells with rucaparib alone",104% (inactive)
same,viability,"[11]; at 0.00122 µM, OCI-P5x cells, without rucaparib",97% (active)
same,viability,"[11]; at 0.00488 µM, OCI-C5x cells, with rucaparib 10 µM, 100% = cells with rucaparib alone",128% (inactive)
same,viability,"[11]; at 0.00488 µM, OCI-C5x cells, without rucaparib",120% (inactive)
same,viability,"[11]; at 0.00488 µM, OCI-P5x cells, with rucaparib 20 µM, 100% = cells with rucaparib alone",101% (inactive)
same,viability,"[11]; at 0.00488 µM, OCI-P5x cells, without rucaparib",92.4% (active)
same,viability,"[11]; at 0.0195 µM, OCI-C5x cells, with rucaparib 10 µM, 100% = cells with rucaparib alone",114% (inactive)
same,viability,"[11]; at 0.0195 µM, OCI-C5x cells, without rucaparib",123% (inactive)
same,viability,"[11]; at 0.0195 µM, OCI-P5x cells, with rucaparib 20 µM, 100% = cells with rucaparib alone",96.5% (active)
same,viability,"[11]; at 0.0195 µM, OCI-P5x cells, without rucaparib",87.9% (active)
same,viability,"[11]; at 0.0781 µM, OCI-C5x cells, with rucaparib 10 µM, 100% = cells with rucaparib alone",118% (inactive)
same,viability,"[11]; at 0.0781 µM, OCI-C5x cells, without rucaparib",119% (inactive)
same,viability,"[11]; at 0.0781 µM, OCI-P5x cells, with rucaparib 20 µM, 100% = cells with rucaparib alone",104% (inactive)
same,viability,"[11]; at 0.0781 µM, OCI-P5x cells, without rucaparib",96% (active)
same,viability,"[11]; at 0.313 µM, OCI-C5x cells, with rucaparib 10 µM, 100% = cells with rucaparib alone",118% (inactive)
same,viability,"[11]; at 0.313 µM, OCI-C5x cells, without rucaparib",123% (inactive)
same,viability,"[11]; at 0.313 µM, OCI-P5x cells, with rucaparib 20 µM, 100% = cells with rucaparib alone",96.9% (active)
same,viability,"[11]; at 0.313 µM, OCI-P5x cells, without rucaparib",85.5% (active)
same,viability,"[11]; at 1.25 µM, OCI-C5x cells, with rucaparib 10 µM, 100% = cells with rucaparib alone",123% (inactive)
same,viability,"[11]; at 1.25 µM, OCI-C5x cells, without rucaparib",117% (inactive)
same,viability,"[11]; at 1.25 µM, OCI-P5x cells, with rucaparib 20 µM, 100% = cells with rucaparib alone",94.6% (active)
same,viability,"[11]; at 1.25 µM, OCI-P5x cells, without rucaparib",75.5% (active)
same,viability,"[11]; at 5 µM, OCI-C5x cells, with rucaparib 10 µM, 100% = cells with rucaparib alone",105% (inactive)
same,viability,"[11]; at 5 µM, OCI-C5x cells, without rucaparib",115% (inactive)
same,viability,"[11]; at 5 µM, OCI-P5x cells, with rucaparib 20 µM, 100% = cells with rucaparib alone",86.1% (active)
same,viability,"[11]; at 5 µM, OCI-P5x cells, without rucaparib",66.2% (active)
same,inhibition,"[12]; at 0.5 µM, stronger effect = higher value",-24.7% (inactive) and -29.1% (inactive)
same,inhibition,"[12]; measured here: combination with BGB IC20, at 0.005 µM",-26.5% and -12.3%
same,inhibition,"[12]; measured here: combination with BGB IC40, at 0.005 µM",-9.06% and -12.6%
same,inhibition,"[12]; measured here: combination with BGB IC40, at 0.05 µM",-0.874% and -8.68%
same,inhibition,"[12]; measured here: combination with cisplatin, at 0.5 µM, stronger effect = higher value",-41.7% and -35.8%
same,inhibition,"[12]; measured here: combination with cisplatin, at 5 µM, stronger effect = higher value",-43.9% and -38.7%
same,inhibition,"[13]; BGB combo, at 5 µM",14.5% and 9.24%
same,inhibition,[13]; at 0.5 µM,9.6% (inactive) and 3.35% (inactive)
same,inhibition,"[13]; cisplatin combo, at 5 µM",34.3% and 41.4%
same,inhibition,"[13]; measured here: with BGB IC20 combination, at 0.5 µM",5.51% and -1.25%
same,inhibition,"[13]; measured here: with cisplatin IC20 combination, at 0.5 µM",12.4% and 7.9%
same,inhibition,"[13]; single agent, at 5 µM",33% and 44.4%
same,inhibition,"[14]; BGB IC20 combo, at 0.005 µM",-15.2% and -6.05%
same,inhibition,"[14]; BGB IC40 combo, at 0.005 µM",-0.22% and -27.2%
same,inhibition,"[14]; BGB IC40 combo, at 0.05 µM",-4.94% and -12.9%
same,inhibition,[14]; at 0.5 µM,-19.9% (inactive) and -38.5% (inactive)
same,inhibition,"[14]; cisplatin combo, at 0.05 µM",-4.94% and -17.3%
same,inhibition,"[14]; cisplatin combo, at 0.5 µM",-29% and -53.3%
same,inhibition,"[14]; cisplatin combo, at 5 µM",-23.6% and -39.9%
same,inhibition,"[14]; measured here: 5 uM single agent, at 5 µM",-15.8% and -10.7%
same,inhibition,[15]; at 0.5 µM,-1.59% (inactive) and -5.82% (inactive)
same,inhibition,"[15]; measured here: with BGB IC20, at 0.5 µM",-20% and -25.5%
same,inhibition,"[15]; measured here: with BGB IC20, at 5 µM",-17% and 2.87%
same,inhibition,"[15]; measured here: with cisplatin IC20, at 0.5 µM",8.83% and 6.96%
same,inhibition,"[15]; measured here: with cisplatin IC20, at 5 µM",18.3% and 28.5%
same,inhibition,"[15]; single agent, at 5 µM",9.91% and 21.3%
same,inhibition,[16]; at 0.5 µM,6.46% (inactive) and -12% (inactive)
same,inhibition,"[16]; measured here: BGB combination, at 0.5 µM",1.64% and -35.6%
same,inhibition,"[16]; measured here: BGB combination, at 5 µM",-1.2% and -15.8%
same,inhibition,"[16]; measured here: cisplatin combination, at 0.5 µM",-0.142% and -2.85%
same,inhibition,"[16]; measured here: cisplatin combination, at 5 µM",30.4% and 14.1%
same,inhibition,[17]; at 0.5 µM,-15.3% (inactive) and -32.2% (inactive)
same,inhibition,"[17]; cisplatin combination, at 0.5 µM",-11.1% and -29.9%
same,inhibition,"[17]; cisplatin combination, at 5 µM",-16.5% and -11.4%
same,inhibition,"[17]; measured here: BGB IC40 combination 0.05 uM, at 0.05 µM",-6.85% and 14.5%
same,inhibition,"[17]; single agent, at 5 µM",-19.8% and -50%
same,inhibition,[18]; at 0.5 µM,-14.1% (inactive) and 10.3% (inactive)
same,inhibition,"[18]; cisplatin combo, at 5 µM",0.788% and 11.5%
same,inhibition,"[18]; measured here: BGB IC40 combination, at 0.05 µM",-1.19% and -22.9%
same,inhibition,"[18]; measured here: combination with cisplatin, at 0.5 µM",-43.2% and 20.2%
same,inhibition,"[18]; single agent, at 5 µM",-22.3% and -45%
